Mcl1 Noxa PPI = Mcl-1/Noxa binding inhibitors, primary screen, biochemical, TR-FRET, 1536-well; inhibition, % at 21.7 µM; actives 1.5% (n = 220,000); TR-FRET Mcl-1/Noxa peptide binding, 2 h; Induced myeloid leukemia cell differentiation protein Mcl-1 (Homo sapiens), Q07820;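 active = compounds that cut the protein-peptide binding signal by more than 50% relative to plate controls in a single-dose test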;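 note: His-tagged Mcl-1 with rhodamine Noxa BH3 peptide and terbium anti-His antibody; 0% = Mcl-1 plus Noxa peptide wells and 100% = peptide-only wells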
Target sequence (Q07820 whole entry, looked up): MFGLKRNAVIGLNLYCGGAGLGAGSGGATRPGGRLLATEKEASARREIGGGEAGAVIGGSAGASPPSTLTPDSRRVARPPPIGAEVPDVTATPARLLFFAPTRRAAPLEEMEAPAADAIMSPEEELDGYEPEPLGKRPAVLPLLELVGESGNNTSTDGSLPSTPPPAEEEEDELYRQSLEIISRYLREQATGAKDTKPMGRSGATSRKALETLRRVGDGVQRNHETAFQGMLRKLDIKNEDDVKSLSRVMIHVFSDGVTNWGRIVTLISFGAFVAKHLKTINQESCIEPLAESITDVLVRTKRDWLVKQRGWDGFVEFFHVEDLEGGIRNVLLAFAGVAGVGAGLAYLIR
Hck Nef HTS = inhibitors of Nef-activated human Hck kinase, primary screen, biochemical, Z-Lyte FRET, 384-well, Hck-YEEI; Tyrosine-protein kinase HCK (Homo sapiens), P08631; actives 0.68% (n = 220,000); Recombinant Hck-YEEI plus Nef, Z-Lyte FRET kinase assay; inhibition, % at 20 µM;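 active = Hck-Nef kinase inhibition above about 50%, limit read from the data; inactive = inhibition below that limit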;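 note: 0% = DMSO with Hck plus Nef and 100% = Hck alone without Nef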
eIF4E 4G PPI = eIF4E–eIF4G protein interaction inhibitors, primary screen, biochemical, uHTS, TR-FRET, eIF4GI fragment; TR-FRET eIF4E-eIF4GI(517-606) binding, 2 h; inhibition, % at 21.7 µM; actives 0.37% (n = 220,000); AID 782, 2007;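 active = inhibition above about 30%, limit read from the data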;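 note: 0% = full FRET control wells and 100% = background wells lacking eIF4GI fragment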
Bim-Mcl-1 = inhibitors of Bim peptide binding to Mcl-1, primary screen, biochemical, bead-based flow cytometry, multiplex. Induced myeloid leukemia cell differentiation protein Mcl-1 (Homo sapiens), Q07820. Bim peptide-Mcl-1 binding. inhibition, % at 10 µM. actives 0.1% (n = 190,000). AID 1009, 2008; in the data active = inhibition above about 40%;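 note: 0% = no compound tracer wells and 100% = peptide blocker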
14-3-3 Bad PPI = inhibitors of 14-3-3 zeta/Bad binding, primary screen, biochemical, TR-FRET, bovine 14-3-3 zeta; inhibition, % at 21.7 µM; 14-3-3 protein zeta/delta (Bos taurus), P63103; TR-FRET 14-3-3zeta/Dy647-pBad peptide displacement, 1 h; actives 0.71% (n = 220,000);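 active = inhibition above about 70%, limit read from the data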;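 note: 0% = full 14-3-3 plus peptide FRET controls and 100% = background without 14-3-3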
Mcl1-Bid inh = Mcl-1/Bid binding inhibitors, primary screen, biochemical, TR-FRET, 1536-well; inhibition, % at 21.7 µM; Induced myeloid leukemia cell differentiation protein Mcl-1 (Homo sapiens), Q07820; TR-FRET Mcl-1/Bid-Dy647 peptide binding; actives 0.97% (n = 220,000);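 active = compounds that cut the binding signal by more than half at the single screening dose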;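 note: His-tagged Mcl-1 with europium anti-His antibody binding Bid BH3 peptide; 0% = Mcl-1 plus peptide wells and 100% = peptide-only wells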
* hit, by the source's call. Hits are enriched below; roughly 3.5% of the tested compounds scored in any of these assays.

`COCCCNCCOCCOc1ccccc1-c1ccccc1` gave Mcl1 Noxa PPI 20, Hck Nef HTS 0, eIF4E 4G PPI 0, Bim-Mcl-1 1, 14-3-3 Bad PPI 14 and Mcl1-Bid inh 3.
Screening Cc1cccn2c(=O)c3cc(C(=O)NCc4cccnc4)c(=N)n(C(C)C)c3nc12 returned Mcl1 Noxa PPI 6, Hck Nef HTS 161*, eIF4E 4G PPI -5, Bim-Mcl-1 2, 14-3-3 Bad PPI -1 and Mcl1-Bid inh -58.
For O=C(Nc1ccc(N2CCCC2)cc1)c1cccc(F)c1 the results were Mcl1 Noxa PPI 67*, Hck Nef HTS -1, eIF4E 4G PPI 5, Bim-Mcl-1 -1, 14-3-3 Bad PPI 6 and Mcl1-Bid inh -35.
Screening CC(=O)c1c(C(C)=O)c(C)n(-c2ccc(C(=O)O)cc2)c1C returned Hck Nef HTS 0, eIF4E 4G PPI 6, Bim-Mcl-1 -1, 14-3-3 Bad PPI 0 and Mcl1-Bid inh -26.
For COc1c(C)cc(Br)cc1C(=O)Nc1ccc(S(N)(=O)=O)cc1 the results were Mcl1 Noxa PPI 7, Hck Nef HTS 14, eIF4E 4G PPI -3, Bim-Mcl-1 44*, 14-3-3 Bad PPI -13 and Mcl1-Bid inh -31.
CC(=O)c1ccc(/C=C/c2nc3ccccc3n2C)o1 was read as Mcl1 Noxa PPI -25, Hck Nef HTS -27, eIF4E 4G PPI -7, 14-3-3 Bad PPI -2 and Mcl1-Bid inh -51.
For Cc1cccn2c(=O)c3cc(C#N)c(=N)n(Cc4ccncc4)c3nc12 the results were Mcl1 Noxa PPI -16, Hck Nef HTS -1, eIF4E 4G PPI 1, Bim-Mcl-1 -1, 14-3-3 Bad PPI 5 and Mcl1-Bid inh 5.
COc1ccc(OC)c(CN2CCC(C(=O)N3CCOCC3)CC2)c1 was read as Mcl1 Noxa PPI 13, Hck Nef HTS 2, eIF4E 4G PPI -6, Bim-Mcl-1 0, 14-3-3 Bad PPI 24 and Mcl1-Bid inh 53*.
`O=C(NCC(=O)N1CCN(S(=O)(=O)/C=C/c2ccccc2)CC1)c1ccc(Cl)cc1` gave Mcl1 Noxa PPI -6, Hck Nef HTS 32, eIF4E 4G PPI -15, 14-3-3 Bad PPI -3 and Mcl1-Bid inh -25.
`CCc1ccnc(NS(=O)(=O)c2ccc3c(c2)CCO3)c1` gave Mcl1 Noxa PPI 5, Hck Nef HTS 12, eIF4E 4G PPI 0, 14-3-3 Bad PPI -2 and Mcl1-Bid inh -15.
`COc1ccc(Nc2nc(NCc3ccco3)nc(N/N=C/c3ccccc3)n2)cc1` gave Mcl1 Noxa PPI 21, Hck Nef HTS 0, eIF4E 4G PPI -2, Bim-Mcl-1 -2, 14-3-3 Bad PPI 81* and Mcl1-Bid inh 3.
Screening CC(=O)N1C(=O)N(C(C)=O)C2C1N(C(C)=O)C(=O)N2C(C)=O (stereo unspecified) returned Mcl1 Noxa PPI 9, Hck Nef HTS 7, eIF4E 4G PPI 1, Bim-Mcl-1 -3, 14-3-3 Bad PPI -3 and Mcl1-Bid inh -11.
CC(OC(=O)c1cc(S(=O)(=O)N(C)c2ccccc2)ccc1Cl)C(=O)Nc1ccc2c(c1)OCCO2 (stereo unspecified) was read as Mcl1 Noxa PPI 0, Hck Nef HTS 1, eIF4E 4G PPI 3, Bim-Mcl-1 -6, 14-3-3 Bad PPI -15 and Mcl1-Bid inh -5.
Screening COc1cc(/C=N/NC(=O)c2ccc(Cn3cc([N+](=O)[O-])cn3)o2)cc(Br)c1O returned Mcl1 Noxa PPI 56*, Hck Nef HTS 18, eIF4E 4G PPI 1, Bim-Mcl-1 0, 14-3-3 Bad PPI -10 and Mcl1-Bid inh -23.
Screening Cc1cccc(N=C2NC(=O)/C(=C/C=C/c3ccco3)S2)c1 returned Mcl1 Noxa PPI 106*, Hck Nef HTS 29, eIF4E 4G PPI 5, Bim-Mcl-1 -5, 14-3-3 Bad PPI 2 and Mcl1-Bid inh 31.

From PubChem BioAssay
